From the supplement of paper PMC11732987, “Enantioselective OTUD7B fragment discovery through chemoproteomics screening and high-throughput optimisation” (Communications Chemistry, 2025)

Legend:
Test in all cases: log2 ratio of Biotin-Ahx-Ub-VS probe labelling (fragment/DMSO); higher = less target engagement (more negative = stronger competition), active = hit call of the paper (q ≤ 0.05, log2 ratio ≤ -1)
Details in all cases: compound concentration: 200 uM; treatment time: 3 h
USP42 = biological target: T1, USP42 (UniProt Q9H9J4)
T1 sequence (whole entry): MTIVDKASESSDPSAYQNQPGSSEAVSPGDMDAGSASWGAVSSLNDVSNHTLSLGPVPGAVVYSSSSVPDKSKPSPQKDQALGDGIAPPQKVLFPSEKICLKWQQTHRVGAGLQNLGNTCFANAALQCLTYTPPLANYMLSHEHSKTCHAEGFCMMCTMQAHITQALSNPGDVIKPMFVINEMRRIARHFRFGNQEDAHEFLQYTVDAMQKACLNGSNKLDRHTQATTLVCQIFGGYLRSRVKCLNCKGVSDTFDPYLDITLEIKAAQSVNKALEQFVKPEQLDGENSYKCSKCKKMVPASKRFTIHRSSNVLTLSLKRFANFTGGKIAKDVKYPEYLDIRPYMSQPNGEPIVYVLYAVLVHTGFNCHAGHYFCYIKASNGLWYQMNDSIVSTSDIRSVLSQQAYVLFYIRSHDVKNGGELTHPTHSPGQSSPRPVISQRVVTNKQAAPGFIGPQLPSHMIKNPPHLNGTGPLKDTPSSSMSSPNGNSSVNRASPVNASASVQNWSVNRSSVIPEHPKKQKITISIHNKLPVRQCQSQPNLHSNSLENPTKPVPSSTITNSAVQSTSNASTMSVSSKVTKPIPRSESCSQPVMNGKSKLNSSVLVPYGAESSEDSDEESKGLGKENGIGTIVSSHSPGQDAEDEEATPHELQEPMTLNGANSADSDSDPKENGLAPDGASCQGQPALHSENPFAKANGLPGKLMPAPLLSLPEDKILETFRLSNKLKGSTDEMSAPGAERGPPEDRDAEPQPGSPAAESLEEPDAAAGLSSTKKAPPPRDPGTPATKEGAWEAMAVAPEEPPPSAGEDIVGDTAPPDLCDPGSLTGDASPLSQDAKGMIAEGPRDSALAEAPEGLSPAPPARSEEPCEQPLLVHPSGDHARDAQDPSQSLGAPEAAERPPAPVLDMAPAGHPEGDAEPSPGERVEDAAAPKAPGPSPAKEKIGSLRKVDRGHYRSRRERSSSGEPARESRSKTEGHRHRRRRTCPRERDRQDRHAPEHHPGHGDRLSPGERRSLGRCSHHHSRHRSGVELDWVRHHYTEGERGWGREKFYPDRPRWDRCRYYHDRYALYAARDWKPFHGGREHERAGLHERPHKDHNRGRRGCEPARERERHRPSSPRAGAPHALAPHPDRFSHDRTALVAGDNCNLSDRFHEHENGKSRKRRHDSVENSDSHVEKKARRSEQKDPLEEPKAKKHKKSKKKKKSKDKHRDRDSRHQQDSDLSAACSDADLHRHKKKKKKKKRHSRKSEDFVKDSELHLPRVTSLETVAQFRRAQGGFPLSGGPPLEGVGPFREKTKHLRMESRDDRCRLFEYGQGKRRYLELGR
In short: (§1)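 HEK293T lysate (495 µg per sample, in Tris/CHAPS/IGEPAL buffer with protease inhibitors) was exposed in triplicate for 3 h to fragment at 200 µM or to vehicle, then to Biotin-Ahx-Ub-VS at 0.5 µM final for 1 h. Labelled DUBs were enriched on NeutrAvidin, digested with LysC and trypsin, and analysed by diaPASEF LC-MS/MS. Spectronaut label-free quantities were normalised to the global median, and values are average log2 ratios of fragment over vehicle from an unpaired t-test. Only proteins with ≥2 unique peptides were used.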

USP46 = USP46 (UniProt P62068)
Chain of USP46 (P62068 whole entry): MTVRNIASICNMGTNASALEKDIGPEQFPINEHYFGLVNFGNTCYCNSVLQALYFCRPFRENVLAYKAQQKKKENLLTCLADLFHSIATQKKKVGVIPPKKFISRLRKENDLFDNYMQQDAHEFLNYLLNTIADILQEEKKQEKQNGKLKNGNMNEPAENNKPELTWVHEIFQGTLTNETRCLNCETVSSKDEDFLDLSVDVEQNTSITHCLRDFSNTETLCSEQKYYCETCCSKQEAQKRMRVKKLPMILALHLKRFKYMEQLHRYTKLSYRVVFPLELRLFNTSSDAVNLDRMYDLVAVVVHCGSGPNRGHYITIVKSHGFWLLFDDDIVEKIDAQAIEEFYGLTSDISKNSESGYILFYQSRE
In short: as §1

USP47 = biological target: T2, USP47 (UniProt Q96K76)
T2 sequence (whole entry): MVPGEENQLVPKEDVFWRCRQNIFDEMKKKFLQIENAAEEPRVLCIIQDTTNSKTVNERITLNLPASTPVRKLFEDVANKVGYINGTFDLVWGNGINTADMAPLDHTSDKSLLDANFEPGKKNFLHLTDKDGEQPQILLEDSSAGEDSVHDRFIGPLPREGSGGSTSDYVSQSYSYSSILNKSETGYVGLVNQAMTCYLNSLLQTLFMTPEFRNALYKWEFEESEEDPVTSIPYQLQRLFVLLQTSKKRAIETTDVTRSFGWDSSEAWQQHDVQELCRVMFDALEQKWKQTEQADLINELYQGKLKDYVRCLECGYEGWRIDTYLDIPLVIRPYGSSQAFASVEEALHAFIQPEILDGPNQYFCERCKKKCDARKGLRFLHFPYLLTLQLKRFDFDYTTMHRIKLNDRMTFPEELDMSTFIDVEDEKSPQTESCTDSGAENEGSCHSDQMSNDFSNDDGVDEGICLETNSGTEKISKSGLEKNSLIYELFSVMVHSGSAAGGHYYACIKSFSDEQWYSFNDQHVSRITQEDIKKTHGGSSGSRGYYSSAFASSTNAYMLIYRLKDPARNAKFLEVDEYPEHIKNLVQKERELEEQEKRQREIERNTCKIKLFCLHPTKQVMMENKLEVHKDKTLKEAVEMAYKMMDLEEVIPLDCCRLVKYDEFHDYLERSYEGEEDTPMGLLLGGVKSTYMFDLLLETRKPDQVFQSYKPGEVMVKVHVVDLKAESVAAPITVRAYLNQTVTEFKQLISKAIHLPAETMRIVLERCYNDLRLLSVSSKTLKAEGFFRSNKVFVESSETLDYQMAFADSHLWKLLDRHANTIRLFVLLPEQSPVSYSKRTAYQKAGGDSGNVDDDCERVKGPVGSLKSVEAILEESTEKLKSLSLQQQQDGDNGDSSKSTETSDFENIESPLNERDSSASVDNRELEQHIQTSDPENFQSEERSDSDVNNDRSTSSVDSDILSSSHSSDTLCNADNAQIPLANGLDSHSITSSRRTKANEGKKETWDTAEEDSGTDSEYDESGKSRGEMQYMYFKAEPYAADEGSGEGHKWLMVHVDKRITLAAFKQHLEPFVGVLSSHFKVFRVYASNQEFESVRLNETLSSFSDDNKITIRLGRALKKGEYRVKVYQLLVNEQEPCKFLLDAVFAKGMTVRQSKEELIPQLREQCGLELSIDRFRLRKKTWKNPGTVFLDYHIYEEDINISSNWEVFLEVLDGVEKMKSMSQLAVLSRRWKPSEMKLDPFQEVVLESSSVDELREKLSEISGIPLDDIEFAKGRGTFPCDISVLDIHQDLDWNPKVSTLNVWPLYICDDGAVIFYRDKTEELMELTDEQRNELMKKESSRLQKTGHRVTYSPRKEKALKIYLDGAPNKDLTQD
In short: as §1

USP48 = biological target: T3, USP48 (UniProt Q86UV5)
T3 sequence (whole entry): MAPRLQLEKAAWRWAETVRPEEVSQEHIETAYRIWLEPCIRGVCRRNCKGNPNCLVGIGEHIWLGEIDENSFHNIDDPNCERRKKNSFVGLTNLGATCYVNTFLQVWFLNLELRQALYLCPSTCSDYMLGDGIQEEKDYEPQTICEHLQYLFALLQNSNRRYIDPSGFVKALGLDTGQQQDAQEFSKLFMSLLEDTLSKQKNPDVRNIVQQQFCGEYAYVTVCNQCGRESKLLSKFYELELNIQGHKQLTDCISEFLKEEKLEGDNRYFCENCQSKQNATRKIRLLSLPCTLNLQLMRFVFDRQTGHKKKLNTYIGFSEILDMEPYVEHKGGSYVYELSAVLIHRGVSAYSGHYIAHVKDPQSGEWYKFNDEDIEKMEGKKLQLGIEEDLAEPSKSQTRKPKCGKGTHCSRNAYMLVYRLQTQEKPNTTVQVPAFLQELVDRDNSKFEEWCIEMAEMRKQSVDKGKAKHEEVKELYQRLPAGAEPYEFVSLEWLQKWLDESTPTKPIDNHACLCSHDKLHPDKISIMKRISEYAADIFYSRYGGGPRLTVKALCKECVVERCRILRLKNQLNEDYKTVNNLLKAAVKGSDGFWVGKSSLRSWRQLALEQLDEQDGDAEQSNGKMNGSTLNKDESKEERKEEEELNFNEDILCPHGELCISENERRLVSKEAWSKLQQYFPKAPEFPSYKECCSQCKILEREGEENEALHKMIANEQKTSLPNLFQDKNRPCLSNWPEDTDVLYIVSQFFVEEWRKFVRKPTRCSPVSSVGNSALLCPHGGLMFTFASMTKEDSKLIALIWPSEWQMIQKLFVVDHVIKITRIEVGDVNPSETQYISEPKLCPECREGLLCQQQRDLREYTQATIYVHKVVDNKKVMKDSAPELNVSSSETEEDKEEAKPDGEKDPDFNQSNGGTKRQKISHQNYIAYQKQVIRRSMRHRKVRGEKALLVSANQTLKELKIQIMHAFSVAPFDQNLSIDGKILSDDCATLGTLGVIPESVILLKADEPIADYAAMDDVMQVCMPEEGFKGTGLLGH
In short: as §1

USP5 = biological target: T4, USP5 (UniProt P45974)
T4 sequence (whole entry): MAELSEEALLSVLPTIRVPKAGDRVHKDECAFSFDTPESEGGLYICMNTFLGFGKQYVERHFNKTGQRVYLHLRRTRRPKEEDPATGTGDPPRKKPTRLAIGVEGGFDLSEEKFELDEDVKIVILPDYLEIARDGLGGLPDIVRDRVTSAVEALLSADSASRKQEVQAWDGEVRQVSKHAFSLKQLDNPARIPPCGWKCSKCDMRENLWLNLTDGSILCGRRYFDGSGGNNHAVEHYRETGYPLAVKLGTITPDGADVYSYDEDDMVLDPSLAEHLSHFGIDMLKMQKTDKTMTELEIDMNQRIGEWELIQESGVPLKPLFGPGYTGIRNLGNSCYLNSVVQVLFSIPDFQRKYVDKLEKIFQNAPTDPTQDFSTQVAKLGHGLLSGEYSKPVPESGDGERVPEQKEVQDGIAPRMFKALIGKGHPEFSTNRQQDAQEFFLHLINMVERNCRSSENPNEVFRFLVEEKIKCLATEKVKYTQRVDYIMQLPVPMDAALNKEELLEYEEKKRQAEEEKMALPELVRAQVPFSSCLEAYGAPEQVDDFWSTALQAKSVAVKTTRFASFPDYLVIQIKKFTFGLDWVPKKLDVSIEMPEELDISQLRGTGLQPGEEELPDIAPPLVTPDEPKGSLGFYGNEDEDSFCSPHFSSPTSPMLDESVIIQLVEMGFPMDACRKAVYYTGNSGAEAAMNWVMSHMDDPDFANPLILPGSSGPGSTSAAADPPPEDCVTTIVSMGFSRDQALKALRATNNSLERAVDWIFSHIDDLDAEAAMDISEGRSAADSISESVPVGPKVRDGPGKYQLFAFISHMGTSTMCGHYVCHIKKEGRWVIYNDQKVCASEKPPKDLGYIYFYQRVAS
In short: as §1

USP54 = USP54 (UniProt Q70EL1)
In short: as §1

USP7 = USP7 (UniProt Q93009)
Chain of USP7 (Q93009 whole entry, looked up): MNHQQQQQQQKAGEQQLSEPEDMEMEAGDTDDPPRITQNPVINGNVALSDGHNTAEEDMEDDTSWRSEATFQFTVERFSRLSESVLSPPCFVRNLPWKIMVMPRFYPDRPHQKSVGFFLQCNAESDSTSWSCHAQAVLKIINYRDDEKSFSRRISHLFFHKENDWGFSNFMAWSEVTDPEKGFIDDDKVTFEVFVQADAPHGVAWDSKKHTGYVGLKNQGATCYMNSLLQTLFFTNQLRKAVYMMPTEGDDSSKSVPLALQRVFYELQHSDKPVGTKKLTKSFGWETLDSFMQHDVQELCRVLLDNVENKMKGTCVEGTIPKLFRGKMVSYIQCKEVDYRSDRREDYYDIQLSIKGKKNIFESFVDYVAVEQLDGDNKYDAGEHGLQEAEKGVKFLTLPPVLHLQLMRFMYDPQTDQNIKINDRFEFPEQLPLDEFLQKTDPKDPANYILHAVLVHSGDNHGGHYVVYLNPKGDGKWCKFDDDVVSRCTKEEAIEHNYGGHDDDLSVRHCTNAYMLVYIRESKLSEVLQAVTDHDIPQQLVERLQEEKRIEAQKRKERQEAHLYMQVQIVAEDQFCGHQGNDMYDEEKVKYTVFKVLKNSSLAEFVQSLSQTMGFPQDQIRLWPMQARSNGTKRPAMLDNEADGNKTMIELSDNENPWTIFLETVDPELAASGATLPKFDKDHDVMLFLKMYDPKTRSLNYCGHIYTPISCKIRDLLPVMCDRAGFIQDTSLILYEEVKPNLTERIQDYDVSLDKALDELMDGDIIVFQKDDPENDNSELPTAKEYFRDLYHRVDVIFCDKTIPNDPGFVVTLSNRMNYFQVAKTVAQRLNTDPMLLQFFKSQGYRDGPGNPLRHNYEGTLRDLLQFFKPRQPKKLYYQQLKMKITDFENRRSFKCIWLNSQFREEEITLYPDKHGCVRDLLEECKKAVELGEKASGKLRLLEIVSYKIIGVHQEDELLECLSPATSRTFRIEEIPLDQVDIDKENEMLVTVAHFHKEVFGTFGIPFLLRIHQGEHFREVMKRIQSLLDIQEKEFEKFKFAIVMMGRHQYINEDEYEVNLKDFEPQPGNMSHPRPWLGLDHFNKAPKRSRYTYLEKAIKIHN
In short: as §1

USP8 = biological target: T5, USP8 (UniProt P40818)
T5 sequence (whole entry): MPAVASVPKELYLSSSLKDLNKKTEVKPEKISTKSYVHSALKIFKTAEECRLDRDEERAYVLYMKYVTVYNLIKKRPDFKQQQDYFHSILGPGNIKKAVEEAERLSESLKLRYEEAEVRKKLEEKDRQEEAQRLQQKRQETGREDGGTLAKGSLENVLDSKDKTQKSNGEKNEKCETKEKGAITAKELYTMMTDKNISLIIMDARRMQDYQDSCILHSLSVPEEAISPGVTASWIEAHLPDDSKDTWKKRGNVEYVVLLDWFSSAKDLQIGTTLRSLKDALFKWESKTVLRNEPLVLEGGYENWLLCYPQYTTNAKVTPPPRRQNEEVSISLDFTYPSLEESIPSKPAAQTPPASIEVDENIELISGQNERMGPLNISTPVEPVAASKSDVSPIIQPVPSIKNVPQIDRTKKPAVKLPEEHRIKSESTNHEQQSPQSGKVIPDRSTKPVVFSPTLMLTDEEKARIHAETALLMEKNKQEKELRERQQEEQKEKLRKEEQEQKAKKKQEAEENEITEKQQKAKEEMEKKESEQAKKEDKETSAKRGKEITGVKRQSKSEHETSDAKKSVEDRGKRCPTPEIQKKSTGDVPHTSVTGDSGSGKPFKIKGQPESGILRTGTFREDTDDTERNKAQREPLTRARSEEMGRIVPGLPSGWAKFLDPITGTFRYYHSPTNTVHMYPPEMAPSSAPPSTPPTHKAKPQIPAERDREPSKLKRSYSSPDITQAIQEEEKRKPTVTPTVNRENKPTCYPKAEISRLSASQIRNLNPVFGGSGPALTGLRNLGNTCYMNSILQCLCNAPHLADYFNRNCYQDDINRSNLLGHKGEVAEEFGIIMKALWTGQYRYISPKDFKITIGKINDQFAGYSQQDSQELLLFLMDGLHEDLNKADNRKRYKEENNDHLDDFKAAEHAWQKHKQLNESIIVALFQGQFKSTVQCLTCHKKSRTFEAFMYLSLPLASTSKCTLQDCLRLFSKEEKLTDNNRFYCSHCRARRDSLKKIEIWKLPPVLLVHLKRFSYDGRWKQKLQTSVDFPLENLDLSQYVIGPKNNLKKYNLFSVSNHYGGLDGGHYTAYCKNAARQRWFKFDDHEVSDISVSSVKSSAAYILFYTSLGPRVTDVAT
In short: as §1

USP9X = USP9X (UniProt Q93008)
Chain of USP9X (Q93008 whole entry): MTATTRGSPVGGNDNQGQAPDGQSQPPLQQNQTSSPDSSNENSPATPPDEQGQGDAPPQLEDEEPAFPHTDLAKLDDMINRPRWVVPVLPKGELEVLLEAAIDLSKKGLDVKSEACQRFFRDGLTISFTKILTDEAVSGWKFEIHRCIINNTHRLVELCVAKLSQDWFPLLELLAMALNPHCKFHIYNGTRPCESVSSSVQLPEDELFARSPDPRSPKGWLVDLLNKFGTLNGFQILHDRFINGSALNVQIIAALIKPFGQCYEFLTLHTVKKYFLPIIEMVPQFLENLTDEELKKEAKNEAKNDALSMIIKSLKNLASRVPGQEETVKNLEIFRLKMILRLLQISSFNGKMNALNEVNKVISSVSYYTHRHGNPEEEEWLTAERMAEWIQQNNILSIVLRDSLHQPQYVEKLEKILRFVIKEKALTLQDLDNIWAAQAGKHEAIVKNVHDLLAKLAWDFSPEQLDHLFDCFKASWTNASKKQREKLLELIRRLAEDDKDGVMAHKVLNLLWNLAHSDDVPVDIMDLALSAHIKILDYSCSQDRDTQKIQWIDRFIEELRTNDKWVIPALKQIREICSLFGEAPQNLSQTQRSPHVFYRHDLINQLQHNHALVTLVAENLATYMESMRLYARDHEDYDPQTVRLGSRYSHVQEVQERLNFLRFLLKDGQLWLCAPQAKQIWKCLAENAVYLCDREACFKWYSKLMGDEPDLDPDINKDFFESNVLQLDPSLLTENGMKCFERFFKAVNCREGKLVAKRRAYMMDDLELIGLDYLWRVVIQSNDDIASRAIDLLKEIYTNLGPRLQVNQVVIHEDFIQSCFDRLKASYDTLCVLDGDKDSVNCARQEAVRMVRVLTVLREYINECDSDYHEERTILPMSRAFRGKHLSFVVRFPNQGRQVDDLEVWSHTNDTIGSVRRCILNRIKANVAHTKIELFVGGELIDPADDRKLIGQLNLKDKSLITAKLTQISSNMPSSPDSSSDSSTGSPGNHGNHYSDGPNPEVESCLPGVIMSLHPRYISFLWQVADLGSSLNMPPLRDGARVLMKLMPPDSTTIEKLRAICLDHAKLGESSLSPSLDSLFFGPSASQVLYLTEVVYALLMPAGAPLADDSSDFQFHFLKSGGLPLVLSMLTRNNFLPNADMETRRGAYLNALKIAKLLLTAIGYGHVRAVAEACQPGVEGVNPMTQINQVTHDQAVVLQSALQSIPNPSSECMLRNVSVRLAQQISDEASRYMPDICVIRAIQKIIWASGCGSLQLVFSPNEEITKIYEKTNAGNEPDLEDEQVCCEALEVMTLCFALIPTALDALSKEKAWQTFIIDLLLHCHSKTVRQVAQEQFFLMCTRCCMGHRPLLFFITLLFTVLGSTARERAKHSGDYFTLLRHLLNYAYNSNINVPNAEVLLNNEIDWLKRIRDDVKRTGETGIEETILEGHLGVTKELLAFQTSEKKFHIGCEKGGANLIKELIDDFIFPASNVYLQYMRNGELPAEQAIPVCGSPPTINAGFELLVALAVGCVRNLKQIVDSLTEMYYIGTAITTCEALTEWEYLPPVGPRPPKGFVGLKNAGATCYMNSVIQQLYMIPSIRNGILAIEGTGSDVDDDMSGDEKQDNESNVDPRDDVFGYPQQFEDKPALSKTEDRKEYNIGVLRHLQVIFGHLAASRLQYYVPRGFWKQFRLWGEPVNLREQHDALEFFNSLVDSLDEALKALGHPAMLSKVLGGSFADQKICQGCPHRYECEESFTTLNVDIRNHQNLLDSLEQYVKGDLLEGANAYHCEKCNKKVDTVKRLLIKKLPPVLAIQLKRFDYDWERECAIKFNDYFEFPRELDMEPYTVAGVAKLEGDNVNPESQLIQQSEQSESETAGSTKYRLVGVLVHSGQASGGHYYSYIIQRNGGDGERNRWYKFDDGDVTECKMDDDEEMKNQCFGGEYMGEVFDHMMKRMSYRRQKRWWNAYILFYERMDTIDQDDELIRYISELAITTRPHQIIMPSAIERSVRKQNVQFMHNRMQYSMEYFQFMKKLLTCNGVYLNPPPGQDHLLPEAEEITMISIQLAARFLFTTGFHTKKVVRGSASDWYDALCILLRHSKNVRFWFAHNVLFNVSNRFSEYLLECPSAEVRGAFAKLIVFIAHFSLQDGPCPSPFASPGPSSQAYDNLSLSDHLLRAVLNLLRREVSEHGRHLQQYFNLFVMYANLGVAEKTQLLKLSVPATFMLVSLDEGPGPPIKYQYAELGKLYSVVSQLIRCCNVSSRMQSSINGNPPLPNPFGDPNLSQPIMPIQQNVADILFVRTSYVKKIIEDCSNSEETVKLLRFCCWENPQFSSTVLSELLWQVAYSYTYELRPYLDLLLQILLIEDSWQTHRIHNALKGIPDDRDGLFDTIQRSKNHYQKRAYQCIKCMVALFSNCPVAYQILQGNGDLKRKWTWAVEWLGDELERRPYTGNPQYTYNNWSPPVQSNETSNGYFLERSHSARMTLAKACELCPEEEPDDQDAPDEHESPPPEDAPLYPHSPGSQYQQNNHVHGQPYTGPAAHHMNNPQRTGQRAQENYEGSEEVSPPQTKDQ
In short: as §1

UniProt O00487 = biological target: UniProt O00487
Chain of UniProt O00487 (O00487 whole entry): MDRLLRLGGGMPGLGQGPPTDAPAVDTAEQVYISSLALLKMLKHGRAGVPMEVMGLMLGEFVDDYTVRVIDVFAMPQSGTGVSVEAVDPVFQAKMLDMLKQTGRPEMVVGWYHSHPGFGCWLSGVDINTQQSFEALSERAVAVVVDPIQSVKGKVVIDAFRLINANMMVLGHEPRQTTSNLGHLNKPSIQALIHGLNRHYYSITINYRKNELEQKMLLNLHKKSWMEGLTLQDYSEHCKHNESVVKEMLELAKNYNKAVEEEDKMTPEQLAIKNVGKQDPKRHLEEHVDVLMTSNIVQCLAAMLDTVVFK
In short: as §1

Measured: log2 ratio of Biotin-Ahx-Ub-VS probe labelling

O=C(CCl)NCc1ccc(Cl)cc1
inactive: USP42 0.175 | USP46 -0.0156 | USP47 -0.0592 | USP48 0.107 | USP5 -0.0207 | USP54 -0.625 | USP7 -0.206 | USP8 0.105 | USP9X 0.00725 | UniProt O00487 -0.0216
